Assay outcomes (PubChem)
OPRK1 antag MB: antagonists of human kappa opioid receptor OPRK1, Maybridge library; Kappa-type opioid receptor (Homo sapiens), P41145; OPRK1 cells, antagonist mode, fluorescence readout; inhibition, % at 9 µM; 0.4% of 16,000 active; AID 652031, 2013; in the data active = inhibition above about 50%
TLR4-MyD88 inh: inhibitors of human TLR4-MyD88 binding; inhibition, % at 10 µM; AID 811, 2007; Toll-like receptor 4 (Homo sapiens), O00206; 0.06% of 16,000 active; Cell-based TLR4-MyD88 binding inhibition assay; in the data active = inhibition above about 45%
S1P1 agonist: activates the human S1P1 receptor | S1P1 agonist cell-based reporter assay | activation, % at 4.5 µM | 1.5% of 16,000 active; in the data active = activation above about 80%
Target sequence (P21453 whole entry, looked up): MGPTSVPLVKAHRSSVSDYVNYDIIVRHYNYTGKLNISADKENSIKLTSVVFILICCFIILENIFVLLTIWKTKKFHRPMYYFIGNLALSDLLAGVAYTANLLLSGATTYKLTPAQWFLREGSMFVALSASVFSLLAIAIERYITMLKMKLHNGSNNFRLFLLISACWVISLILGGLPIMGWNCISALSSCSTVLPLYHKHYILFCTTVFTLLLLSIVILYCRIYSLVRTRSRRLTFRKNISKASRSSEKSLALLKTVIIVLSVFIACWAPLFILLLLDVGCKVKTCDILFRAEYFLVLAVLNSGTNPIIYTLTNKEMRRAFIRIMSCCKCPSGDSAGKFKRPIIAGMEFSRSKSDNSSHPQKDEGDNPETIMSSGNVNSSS
Active calls of the source: *; . = no result shown. Compounds with a hit are over-represented: about 2% of the library has one in this group of screens.

SMILES	OPRK1 antag MB	TLR4-MyD88 inh	S1P1 agonist
O=C1/C(=C/c2cccs2)CN(Cc2ccccc2)C/C1=C\c1cccs1	23.4	3.3	-19.1
Cc1nc(N)nc(N/N=C/c2ccccc2O)n1	2.0	-6.2	-19.0
Cc1nnsc1C(=O)Nc1ccccc1SCc1noc(-c2cccs2)n1	7.9	-11.7	-6.1
CC(=O)Nc1ccc(C(=O)NN)cc1NC(C)=O	13.7	-1.1	-4.6
CC(=O)/C(=C\N(C)C)Sc1ccccn1	-2.2	-1.6	-10.2
CC(=O)/C=C(\C)NCCN/C(C)=C/C(C)=O	-6.0	2.0	9.5
O=[N+]([O-])c1cnc(Sc2ccc(C(F)(F)F)cn2)s1	14.8	-0.1	-23.8
CC(=O)Nc1ccc(/C=N/NC(=O)c2ccc(C(C)(C)C)cc2)cc1	19.2	-11.2	12.8
Cn1c(SCC(=O)N=S(C)(=O)c2ccc(Cl)cc2)nnc1C(F)(F)F (centres undefined)	-8.8	-7.6	-5.0
OC[C@@H](O)[C@H](O)[C@H](O)[C@@H](O)C(SCc1ccccc1)SCc1ccccc1	4.5	11.2	103.5*
CN(C)Nc1ccc([N+](=O)[O-])c(NN(C)C)c1C#N	-21.3	7.6	81.4*
O=C(NCc1ccc(C(F)(F)F)cc1)c1cc(Cl)cc(Cl)c1	-32.7	3.0	7.4
O=[N+]([O-])c1ccc(-c2ccc(/C=N/Nc3ccccc3)o2)cc1	81.4*	41.1	82.1*
S=C(Nc1ccccc1Cl)N1CCOC1c1c[nH]c2ccccc12 (centres undefined)	7.0	7.0	-4.5
O=C(N/C(=C\c1ccc(-c2ccc([N+](=O)[O-])cc2)o1)c1nc2ccccc2[nH]1)c1ccccc1	112.8*	49.9*	68.1
COc1cc(C(=O)NC2CC(C)CC(C)(C)C2)cc(OC)c1OC (centres undefined)	-28.7	4.5	108.8*
COc1ccc(OC)c(NC(=O)C(=O)NC2CC(C)CC(C)(C)C2)c1 (centres undefined)	20.6	-0.5	18.8
OC(CNCc1ccc2c(c1)OCO2)CSc1cccs1 (centres undefined)	-2.9	-9.5	-14.1
C/C(=N\O)c1oc(C)nc1C	-1.1	-3.5	2.3
O=S(=O)(Nc1ccc(C(F)(F)F)cc1Cl)c1cc(Br)c(Cl)s1	7.3	-18.4	113.1*
C[C@H](NC(=O)c1ccc(Cl)cc1Cl)C(=O)NCc1cccnc1	-9.2	-11.2	-13.9
NNC(=O)CNS(=O)(=O)c1cccc2nsnc12	-15.3	-3.8	3.0
COc1ccc(/C=C(\C#N)c2cccc(Cl)c2)c(OC)c1	8.5	-13.6	-5.4
CCOC(=O)/C(C#N)=C/Nc1nc2ccc(C)cc2s1	-0.5	-8.3	87.1*
CC(C)(C)c1ccc(NC(=O)c2ccc(N3C(=O)CSCC3=O)cc2)cc1	-0.5	.	93.5*
SMILES	OPRK1 antag MB	TLR4-MyD88 inh	S1P1 agonist
O=[N+]([O-])/C=C/c1c(-c2ccc3ccccc3c2)[nH]c2ccccc12	-2.4	-2.8	33.8
COC(=O)c1cc(NC(=O)/C=C/c2ccc(OC)c(OC)c2Cl)ccc1N1CCOCC1	-4.3	-2.8	84.6*
O=C(Nc1ccccc1)OCc1cc(-c2ccccc2)c(C(F)(F)F)s1	6.3	1.7	93.8*
Cc1cc(N=Nc2cccc(C(F)(F)F)c2)ccc1N	27.5	-1.4	100.7*
CSc1nc2c(Cl)cccc2c2c1c(=O)[nH]n2C	-1.8	17.5	4.5
N#CCCN(Cc1cccs1)C(=O)Nc1cccc(C(F)(F)F)c1	-1.4	5.5	-2.1
Cn1c(C(F)(F)F)n[nH]c1=S	-1.7	-13.7	-17.1
